Assay results taken from PubChem BioAssay (Tox21).
Results filed as inconclusive are left out. Activity calls are given as the source filed them. Unless noted, calls follow the shape of the dose curve; as a rule, active = well fitted curve in the direction sought with a large enough effect in the repeat runs; inconclusive = weak or mixed curves; inactive = no such curve, though single readings can be large; an effect the other way counts as inactive or inconclusive.

How the values were obtained:
[1] = molecular target: Estrogen receptor (Homo sapiens) (UniProt P03372); assay: qHTS assay to identify small molecule agonists of the estrogen receptor alpha (ER-alpha) signaling pathway in the presence of an antagonist (AID 1259383; calls by dose curve; also: top concentration of the series differs between compounds; nearly all actives have a fitted effect of over 15% in size)
In short: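 Using VM7Luc4E2 cells seeded 24hr before treatment, antagonist ICI-182,780 (10.0nM final) was added, followed by compounds at 15 concentrations. Plates incubated 22hr; ONE-Glo luminescence quantified reporter activity.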

[2] = qHTS assay to identify small molecule agonists or antagonists of the thyroid stimulating hormone receptor (TSHR) signaling pathway - wild type cell line counter screen (AID 1259384; calls by dose curve)
In short: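 Wild-type HEK293 cells were plated 18 h at 37 C/5% CO2, pin-dosed with compound plus Ro20-1724 medium, held 30 min at room temperature, then given cAMP-d2 and anti-cAMP-cryptate; fluorescence was read after 1 h. Fifteen concentrations, triplicate.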

[3] = molecular target: Thyrotropin receptor (Homo sapiens) (UniProt P16473); assay: qHTS assay to identify small molecule antagonists of the thyroid stimulating hormone receptor (TSHR) signaling pathway (AID 1259385; calls by dose curve; also: nearly all actives have a fitted effect of over 20% in size)
In short: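 TSHR-HEK293 cells were plated and held 18 h at 37C/5% CO2, then given compound plus Ro20-1724 and stimulated with TSH at 1.5 ng/mL final. After 30 min at room temperature, cAMP was detected with cAMP-d2/anti-cAMP-cryptate (1 h) by fluorescence.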

[4] = qHTS assay to identify small molecule agonists of the estrogen receptor alpha (ER-alpha) signaling pathway in the presence of an antagonist - cell viability counter screen (AID 1259386);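 also: series mostly up to about 92 µM; cells exposed to compounds for 22 h at 37 °C before the viability read; nearly all actives have a fitted effect of over 30% in size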
In short: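 ICI-182,780 at 10.0nM final accompanies the compound titration (15 concentrations, 22hr, 37C) on VM7Luc4E2 cells. The CellTiter-Fluor fluorescence readout runs in the same wells as the luciferase assay.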

[5] = molecular target: Progesterone receptor (Homo sapiens) (UniProt P06401); assay: qHTS assay to identify small molecule agonists of the progesterone receptor (PR) signaling pathway (AID 1346784; calls by dose curve; also: nearly all actives have a fitted effect of over 30% in size)
In short: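 Reporter assay, GripTite PR-UAS-bla HEK 293T cells: 16 hr exposure to DMSO-dissolved compounds at 37C, 5% CO2, in steroid-depleted (2% charcoal-stripped FBS) medium; beta-lactamase measured by FRET fluorescence.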

[6] = molecular target: Progesterone receptor (Homo sapiens) (UniProt P06401); assay: qHTS assay to identify small molecule antagonists of the progesterone receptor (PR) signaling pathway (AID 1346795; active = well fitted inhibition curve with a large enough effect in the signal ratio in the repeat runs, not every such curve was filed as active; the % refers to the signal ratio)
In short: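 Stimulus R5020 at 1 nM final; cells HEK293T PR-UAS-bla; medium with 2% charcoal-stripped FBS; compound exposure 16 hr at 37C, 5% CO2; detection by FRET beta-lactamase substrate, 2 hr, room temperature.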

[7] = qHTS assay to identify small molecule antagonists of the TGF-beta/Smad signaling pathway - cell viability counter screen (AID 1346824); also: nearly all actives have a fitted effect of over 50% in size
In short: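 SBE-bla HEK 293T cells were plated overnight at 37 C, then given compounds in DMSO plus TGF-beta1 (added as 0.25 ng/mL solution) for 5 hr. After the bla read, CellTiter-Glo was added to the same wells and luminescence read after 30 min at room temperature.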

[8] = qHTS assay to identify small molecule agonists of the TGF-beta/Smad signaling pathway - cell viability counter screen (AID 1346829); also: top concentration of the series differs between compounds; nearly all actives have a fitted effect of over 45% in size
In short: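 Cytotoxicity counter screen: CellTiter-Glo luminescence (30 min, room temperature) measured in the SBE-bla HEK 293T reporter wells after 5 hr compound treatment at 37 C and the 2 hr substrate step.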

[9] = Human pregnane X receptor (PXR) small molecule agonists, qHTS cell viability counter screen (AID 1346977); also: nearly all actives have a fitted effect of over 50% in size
In short: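 In each well, the PXR reporter HepG2 line was checked for viability: CellTiter-Fluor reagent added 23hr post-dosing, fluorescence read after 1hr incubation at 37C.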

[10] = Caspase-3/7 induction in CHO-K1 cells by small molecules, qHTS cell viability counter screen (AID 1346979); also: nearly all actives have a fitted effect of over 35% in size
In short: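 Following a 5hr settling period, CHO-K1 cells at 1,500 per well received DMSO-dissolved compounds. Cell viability was quantified 16hr later by CellTiter-Fluor fluorescence, measured after 1hr with reagent at 37C.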

[11] = Caspase-3/7 induction in CHO-K1 cells by small molecules, qHTS assay (AID 1346980); also: nearly all actives have a fitted effect of over 15% in size
In short: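 Wild-type cells were seeded at 1,500 per well and settled 5 hr at 37 C, 5% CO2, then exposed to DMSO-dissolved compounds for 17 hr. Caspase-Glo 3/7 reagent was added, and luminescence was read after 30min at room temperature.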

[12] = Caspase-3/7 induction in HepG2 cells by small molecules, qHTS cell viability counter screen (AID 1346981); also: series mostly up to about 92 µM; nearly all actives have a fitted effect of over 30% in size
In short: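 Multiplexed with the caspase-3/7 assay: HepG2 cells, 16 hr compound treatment, CellTiter-Fluor viability detection by fluorescence.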

[13] = qHTS assay to identify small molecule agonists of the progesterone receptor (PR) signaling pathway - cell viability counter screen (AID 1346799; calls by dose curve; also: nearly all actives have a fitted effect of over 45% in size; also: potency is read from the fitted curve at half-maximal effect)
In short: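 Multiplexed viability read: CellTiter-Glo luminescence, 30 min RT, following LiveBLAzer FRET measurement on PR-UAS-bla HEK293T cells exposed to compounds 16 hr.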

[14] = qHTS assay to identify small molecule agonists of the TGF-beta/Smad signaling pathway (AID 1346859; active = well fitted activation curve with a large enough effect in the signal ratio in the repeat runs, not every such curve was filed as active; the % refers to the signal ratio; also: series mostly up to about 77 µM)
In short: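 Screening used HEK 293T SBE-bla cells at 4,000/well. Test agents: 5 hr, 37 C. Detection: FRET substrate, 2 hr RT, then excitation 405 nm with emissions at 460 and 530 nm.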

[15] = molecular target: Thyrotropin-releasing hormone receptor (Homo sapiens) (UniProt P34981); assay: qHTS assay to identify small molecule antagonists of the thyrotropin-releasing hormone receptor (TRHR) signaling pathway (AID 1346877; active = well fitted inhibition curve with a large enough effect in the repeat runs, not every such curve was filed as active; also: series mostly up to about 51 µM)
In short: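 Screening used HEK293 cells engineered with TRHR, with a brief 5 min room-temperature compound exposure preceding addition of TRH to 1 nM. The read-out was kinetic calcium-dye fluorescence, concentration-response from 15 doses in triplicate.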

[16] = molecular target: Thyrotropin-releasing hormone receptor (Homo sapiens) (UniProt P34981); assay: qHTS assay to identify small molecule agonists of the thyrotropin-releasing hormone receptor (TRHR) signaling pathway (AID 1346891; calls by dose curve; also: series mostly up to about 58 µM)
In short: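 Readout was intracellular calcium fluorescence in TRHR-Hek293 cells. Cells were incubated 18 h, dye-loaded 2 h at 37 °C, and treated with compound in agonist mode.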

[17] = Caspase-3/7 induction in HepG2 cells by small molecules, qHTS assay (AID 1346978); also: nearly all actives have a fitted effect of over 15% in size
In short: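 Wild-type HepG2 cells (2,000/well) were settled 5 h at 37 C, 5% CO2, then exposed to compounds in DMSO for 17 h. Caspase-3/7 activity was read by luminescence 30 min after adding Caspase-Glo 3/7 reagent at room temperature.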

[18] = molecular target: Nuclear receptor subfamily 1 group I member 2 (Homo sapiens) (UniProt O75469); assay: Human pregnane X receptor (PXR) small molecule agonists, qHTS assay (AID 1346982); also: nearly all actives have a fitted effect of over 35% in size
In short: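 We seeded PXR-Luc HepG2 cells in assay medium containing 5% charcoal-stripped FBS, added compounds 5 hr later, incubated 24 hr, and read luminescence with ONE-Glo reagent.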

[19] = qHTS assay to identify small molecule antagonists of the progesterone receptor (PR) signaling pathway - cell viability counter screen (AID 1346798); also: series mostly up to about 92 µM; nearly all actives have a fitted effect of over 50% in size
In short: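 In the same plates used for the beta-lactamase readout, cell viability of compound- and R5020-treated PR-UAS-bla HEK293T cells (16 hr, 37C) was assessed by CellTiter-Glo luminescence.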

[20] = molecular target: Nuclear receptor subfamily 1 group I member 2 (Rattus norvegicus) (UniProt Q9R1A7); assay: Rat pregnane X receptor (rPXR) activation by small molecules, qHTS assay (AID 1346983); settings: rPXR luciferase reporter cells, One-Glo luminescence, 24 h; max activation: active compounds read high; also: nearly all actives have a fitted effect of over 20% in size
In short: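 Cell-based rPXR luciferase reporter assay, 2,000 cells per well, rested 5hr at 37 C before compound addition in DMSO, then 24 hr at 37 C. One-Glo reagent was added and luminescence read after 30 min at room temperature.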
% is scaled to controls: 0 for no effect and ±100 for the full control effect.

Sequence of Thyrotropin-releasing hormone receptor (Homo sapiens) (P34981 whole entry, looked up): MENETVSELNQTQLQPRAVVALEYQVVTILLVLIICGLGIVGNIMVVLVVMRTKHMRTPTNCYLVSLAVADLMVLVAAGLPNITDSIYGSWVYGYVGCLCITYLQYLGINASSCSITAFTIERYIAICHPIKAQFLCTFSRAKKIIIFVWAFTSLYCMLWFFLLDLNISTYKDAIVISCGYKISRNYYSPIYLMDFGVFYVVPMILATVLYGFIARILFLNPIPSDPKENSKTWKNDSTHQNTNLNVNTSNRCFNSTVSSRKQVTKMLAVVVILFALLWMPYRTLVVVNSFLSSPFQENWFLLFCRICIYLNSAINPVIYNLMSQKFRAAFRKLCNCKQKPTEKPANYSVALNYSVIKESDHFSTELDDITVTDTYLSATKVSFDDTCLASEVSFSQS
Sequence of Estrogen receptor (Homo sapiens) (P03372 whole entry, looked up): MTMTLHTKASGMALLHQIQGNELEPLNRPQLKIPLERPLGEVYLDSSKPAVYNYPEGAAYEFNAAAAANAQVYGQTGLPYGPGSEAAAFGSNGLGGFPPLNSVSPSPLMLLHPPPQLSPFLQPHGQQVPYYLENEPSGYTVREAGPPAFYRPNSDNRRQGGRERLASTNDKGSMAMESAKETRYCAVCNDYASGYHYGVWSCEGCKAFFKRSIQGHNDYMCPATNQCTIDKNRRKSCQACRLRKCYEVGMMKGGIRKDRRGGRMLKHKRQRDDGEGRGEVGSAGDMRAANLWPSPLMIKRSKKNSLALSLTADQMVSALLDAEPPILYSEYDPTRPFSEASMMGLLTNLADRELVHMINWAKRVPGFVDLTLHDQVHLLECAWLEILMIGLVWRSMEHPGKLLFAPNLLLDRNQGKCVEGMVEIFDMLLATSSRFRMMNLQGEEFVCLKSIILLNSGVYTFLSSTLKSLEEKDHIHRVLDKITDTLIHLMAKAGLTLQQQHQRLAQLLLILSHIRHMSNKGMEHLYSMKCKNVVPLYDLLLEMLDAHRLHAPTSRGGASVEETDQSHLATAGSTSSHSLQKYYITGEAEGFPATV
Sequence of Progesterone receptor (Homo sapiens) (P06401 whole entry, looked up): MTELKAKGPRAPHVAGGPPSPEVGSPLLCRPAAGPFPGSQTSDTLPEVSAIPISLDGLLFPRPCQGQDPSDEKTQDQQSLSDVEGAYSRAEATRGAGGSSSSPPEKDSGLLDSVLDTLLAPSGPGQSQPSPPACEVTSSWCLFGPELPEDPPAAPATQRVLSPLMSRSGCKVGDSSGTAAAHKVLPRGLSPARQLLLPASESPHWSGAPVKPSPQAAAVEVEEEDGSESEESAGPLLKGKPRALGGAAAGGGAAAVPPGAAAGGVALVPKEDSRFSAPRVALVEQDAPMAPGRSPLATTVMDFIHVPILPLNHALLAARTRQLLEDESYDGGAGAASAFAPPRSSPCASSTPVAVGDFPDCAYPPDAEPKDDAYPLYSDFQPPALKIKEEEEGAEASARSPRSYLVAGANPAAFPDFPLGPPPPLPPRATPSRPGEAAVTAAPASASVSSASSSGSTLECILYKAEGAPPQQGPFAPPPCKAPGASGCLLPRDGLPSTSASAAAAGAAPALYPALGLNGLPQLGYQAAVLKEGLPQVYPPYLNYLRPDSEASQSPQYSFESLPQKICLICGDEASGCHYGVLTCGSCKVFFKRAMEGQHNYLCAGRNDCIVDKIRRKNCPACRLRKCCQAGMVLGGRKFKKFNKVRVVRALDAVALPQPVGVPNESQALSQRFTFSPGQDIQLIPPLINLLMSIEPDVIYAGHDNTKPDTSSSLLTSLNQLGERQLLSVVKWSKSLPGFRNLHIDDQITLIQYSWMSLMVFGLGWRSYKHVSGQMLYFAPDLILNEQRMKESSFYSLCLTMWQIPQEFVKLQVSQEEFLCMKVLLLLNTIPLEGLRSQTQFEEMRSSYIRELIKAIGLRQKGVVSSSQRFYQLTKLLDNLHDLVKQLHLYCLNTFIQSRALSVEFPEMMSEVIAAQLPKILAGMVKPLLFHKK
Sequence of Nuclear receptor subfamily 1 group I member 2 (Homo sapiens) (O75469 whole entry, looked up): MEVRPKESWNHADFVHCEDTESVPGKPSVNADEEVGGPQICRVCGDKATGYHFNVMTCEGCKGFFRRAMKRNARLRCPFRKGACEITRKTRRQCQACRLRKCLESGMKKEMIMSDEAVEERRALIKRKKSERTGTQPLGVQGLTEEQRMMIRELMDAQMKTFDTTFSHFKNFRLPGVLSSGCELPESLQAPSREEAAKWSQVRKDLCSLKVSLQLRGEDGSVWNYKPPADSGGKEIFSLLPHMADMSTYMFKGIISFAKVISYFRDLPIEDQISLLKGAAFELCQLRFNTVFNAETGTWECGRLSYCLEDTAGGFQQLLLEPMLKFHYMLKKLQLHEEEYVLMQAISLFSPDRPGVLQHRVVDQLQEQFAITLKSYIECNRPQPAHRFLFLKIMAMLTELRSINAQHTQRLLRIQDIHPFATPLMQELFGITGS
Sequence of Nuclear receptor subfamily 1 group I member 2 (Rattus norvegicus) (Q9R1A7 whole entry, looked up): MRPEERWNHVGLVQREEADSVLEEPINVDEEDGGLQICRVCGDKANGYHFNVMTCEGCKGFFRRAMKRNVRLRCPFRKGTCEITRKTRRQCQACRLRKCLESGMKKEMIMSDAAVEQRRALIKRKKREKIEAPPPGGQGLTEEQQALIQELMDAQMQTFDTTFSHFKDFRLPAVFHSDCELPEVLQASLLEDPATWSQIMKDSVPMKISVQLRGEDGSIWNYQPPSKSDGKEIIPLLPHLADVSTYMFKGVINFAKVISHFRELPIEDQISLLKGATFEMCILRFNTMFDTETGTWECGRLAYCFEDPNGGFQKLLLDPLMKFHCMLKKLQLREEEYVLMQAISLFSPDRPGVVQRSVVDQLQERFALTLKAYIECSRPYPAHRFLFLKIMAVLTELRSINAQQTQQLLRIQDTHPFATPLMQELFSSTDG
Sequence of Thyrotropin receptor (Homo sapiens) (P16473 whole entry, looked up): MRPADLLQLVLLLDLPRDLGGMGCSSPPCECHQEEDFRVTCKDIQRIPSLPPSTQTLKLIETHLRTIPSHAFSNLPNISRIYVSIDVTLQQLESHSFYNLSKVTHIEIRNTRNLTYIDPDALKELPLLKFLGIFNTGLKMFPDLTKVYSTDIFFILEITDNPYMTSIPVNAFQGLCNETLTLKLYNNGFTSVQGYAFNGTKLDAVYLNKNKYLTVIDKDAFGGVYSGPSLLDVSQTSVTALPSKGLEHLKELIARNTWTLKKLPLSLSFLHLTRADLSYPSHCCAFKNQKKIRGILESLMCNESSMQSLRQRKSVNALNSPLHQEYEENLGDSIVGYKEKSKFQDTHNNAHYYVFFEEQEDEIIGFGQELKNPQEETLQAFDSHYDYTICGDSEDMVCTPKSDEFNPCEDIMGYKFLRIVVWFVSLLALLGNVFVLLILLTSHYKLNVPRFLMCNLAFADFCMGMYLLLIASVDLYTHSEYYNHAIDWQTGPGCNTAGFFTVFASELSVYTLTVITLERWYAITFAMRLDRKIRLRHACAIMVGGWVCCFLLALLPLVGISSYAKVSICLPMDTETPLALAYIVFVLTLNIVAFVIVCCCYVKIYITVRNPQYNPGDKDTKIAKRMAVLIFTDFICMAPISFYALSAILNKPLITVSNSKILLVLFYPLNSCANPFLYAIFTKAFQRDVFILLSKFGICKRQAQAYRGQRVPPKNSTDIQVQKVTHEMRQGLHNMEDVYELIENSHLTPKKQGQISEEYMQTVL

C=CCOc1c(Br)cc(C(C)(C)c2cc(Br)c(OCC=C)c(Br)c2)cc1Br
inactive: outcome [1] | outcome [2] | outcome [3] | Potency [4] | Potency [5] | Potency [6] | outcome [7] | outcome [8] | Potency [9] | Potency [10] | outcome [11] | Potency [12]

CC(C)(C)NCCO
active: Potency [13] 48.6 µM
inactive: outcome [1] | Potency [4] | Potency [5] | outcome [7] | outcome [8] | outcome [14] | outcome [15] | outcome [16] | Potency [9] | outcome [17] | Potency [10] | outcome [11] | Potency [12] | Potency [18]

Cc1ccccc1C
inactive: outcome [1] | Potency [4] | Potency [5] | Potency [6] | Potency [13] | outcome [7] | outcome [8] | outcome [14] | Potency [9] | outcome [17] | Potency [10] | Potency [12] | Potency [18]

CCC(C)N (stereo not drawn)
inactive: outcome [1] | Potency [4] | Potency [5] | Potency [6] | Potency [19] | outcome [7] | outcome [8] | outcome [14] | outcome [15] | outcome [16] | Potency [9] | outcome [17] | Potency [10] | outcome [11] | Potency [12] | Potency [18]

CC(CC(=O)O)CC(C)(C)C (stereo not drawn)
inactive: outcome [1] | Potency [4] | Potency [5] | Potency [6] | Potency [19] | Potency [13] | outcome [7] | outcome [8] | outcome [14] | outcome [15] | outcome [16] | Potency [9] | outcome [17] | Potency [10] | outcome [11] | Potency [12] | Potency [18]

C[Si]1(C)N[Si](C)(C)N[Si](C)(C)N1
inactive: outcome [1] | Potency [4] | Potency [5] | Potency [6] | Potency [19] | outcome [7] | outcome [8] | outcome [14] | outcome [15] | outcome [16] | Potency [9] | outcome [17] | Potency [10] | outcome [11] | Potency [18]

CO[Si](CCCCl)(OC)OC
inactive: outcome [1] | Potency [4] | Potency [5] | Potency [6] | Potency [19] | outcome [7] | outcome [8] | outcome [14] | outcome [15] | outcome [16] | Potency [9] | outcome [17] | Potency [10] | outcome [11] | Potency [12] | Potency [18]

O=C(Nc1cccc(C2=NCCN2)c1)Nc1cccc(C2=NCCN2)c1
inactive: activation [1] 0.321% [at 19 µM] | activity change, negative = cytotoxicity [4] 1.98% [at 19 µM] | activity change, negative = cytotoxicity [19] 21% [at 18.9 µM] | activity change, negative = cytotoxicity [13] 7.7% [at 19 µM] | viability change, negative = cytotoxic [7] -4.13% [at 15.8 µM] | activity change, negative = cytotoxicity [8] -14.4% [at 15.8 µM] | activation [14] 0.662% [at 15.8 µM] | activity change, negative = cytotoxicity [9] 1.2% [at 19 µM] | caspase activation [17] -0.792% [at 19 µM] | activity change, negative = cytotoxicity [10] 4% [at 19 µM] | caspase-3/7 activation [11] 0.277% [at 19 µM] | activity change, negative = cytotoxicity [12] 2.76% [at 19 µM] | activation [18] -0.413% [at 19 µM] | max activation [20] -0.171%
